# Laboratory results as given in PubChem BioAssay.
# Activity calls are given as the source filed them. Unless noted, no stated cut-off is given here; in the data, active means inhibition above about 80%; inactive means the rest.
# How the values were obtained:
# [1] = LFS_MB_P medulloblastoma growth inhibition, cell-based, chromothripsis tumors, cisplatin or BGB combos (AID 1671449); settings: LFS_MB_P medulloblastoma cells;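 further: cells exposed for 96 hours; 0% = vehicle DMSO and 100% = killing by high DMSO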
# [2] = HDN33 neuroblastoma growth inhibition, cell-based, chromothripsis tumors, cisplatin or BGB combos (AID 1671450); settings: HDN33 neuroblastoma cells, stronger effect = higher value;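 further: cells exposed to compound for four days; 0% = vehicle DMSO and 100% = cell killing by high DMSO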
# [3] = ICB984 medulloblastoma cell growth inhibition, synergistic combos for chromothripsis tumors, cisplatin or BGB combos (AID 1671451; call rule not given here;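 further: cells exposed for 96 hours before readout; 0% = vehicle DMSO and 100% = killing by high DMSO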); settings: ICB984 medulloblastoma cells, drug combinations, stronger effect = higher value
# [4] = LFS_MB_1R medulloblastoma cell growth inhibition, synergistic combos for chromothripsis tumors, cisplatin or BGB combos (AID 1671452); settings: LFS_MB_1R medulloblastoma cells, stronger effect = higher value;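 further: cells exposed for 96 hours before readout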
# [5] = HTB85 osteosarcoma cell growth inhibition, synergistic combos for chromothripsis tumors, BGB or cisplatin IC20 combos (AID 1671453); settings: HTB85 osteosarcoma cells, drug combinations, stronger effect = higher value;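 further: cells exposed for 96 hours before readout; 0% = vehicle DMSO and 100% = high DMSO killing control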
# [6] = CRL2098 osteosarcoma cell growth inhibition, synergistic combos for chromothripsis tumors, BGB or cisplatin IC20 combos (AID 1671454); settings: CRL2098 osteosarcoma cells, drug combinations, stronger effect = higher value;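 further: cells exposed for 96 h before readout; 0% = vehicle DMSO and 100% = killing by high DMSO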
# [7] = HD-MB03 medulloblastoma cell growth inhibition, synergistic combos for chromothripsis tumors, BGB or cisplatin IC20 combos (AID 1671455; in the data active means inhibition above about 83%;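 further: 0% = vehicle DMSO and 100% = high DMSO as cytotoxic control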); settings: HD-MB03 medulloblastoma cells, stronger effect = higher value
# [8] = UWB1.289 ovarian carcinoma cell growth inhibition, synergistic combos for chromothripsis tumors, BGB or cisplatin combos (AID 1671456); settings: UWB1.289 ovarian carcinoma cells, stronger effect = higher value;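 further: cells exposed to compound for four days; 0% = vehicle DMSO and 100% = killing by high DMSO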
# [9] = LFS_MB_2R medulloblastoma cell growth inhibition, synergistic combos for chromothripsis tumors, cisplatin combos (AID 1671457); settings: LFS_MB_2R medulloblastoma cells, stronger effect = higher value;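 further: cells exposed to compound for four days before readout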
# [10] = MDA-MB-436 breast carcinoma cell growth inhibition, synergistic combos for chromothripsis tumors, BGB or cisplatin combos (AID 1671458; call rule not given here;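 further: cells exposed for 96 hours; 0% = vehicle DMSO and 100% = killing by high DMSO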); settings: MDA-MB-436 breast carcinoma growth inhibition, drug combinations, stronger effect = higher value
# [11] = UWB1.289_BRCA1 ovarian cancer growth, cell-based, BGB or cisplatin combinations (AID 1671459); settings: UWB1.289 BRCA1 ovarian carcinoma, drug combinations, stronger effect = higher value
# [12] = human astrocyte viability loss, single and combined drugs, cytotoxicity control for chromothriptic childhood tumor combination screen, cell-based, BGB or cisplatin IC20 combos (AID 1671460); settings: Human astrocytes, drug combinations, stronger effect = higher value;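 further: cells exposed to compounds for 96 hours before viability readout; 0% = vehicle and 100% = killing control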
# [13] = growth inhibition of BT084 medulloblastoma cells, cell-based, ICGC_MB145, cisplatin and BGB IC40 combos (AID 1671461); settings: drug combinations, stronger effect = higher value;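 further: cells exposed to drugs for 96 hours; 0% = vehicle DMSO and 100% = high DMSO full killing control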
# [14] = growth inhibition of RCMB18 medulloblastoma cells, cell-based, cisplatin and BGB IC40 combos (AID 1671462); settings: stronger effect = higher value;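 further: cells exposed to compound for four days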
# [15] = growth inhibition of CRL1545 osteosarcoma cells, cell-based, cisplatin and BGB IC20 combos (AID 1671464); settings: stronger effect = higher value;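 further: cells exposed to compound for 96 hours before readout; 0% = vehicle DMSO and 100% = high DMSO killing control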
# [16] = at 0.5 µM, stronger effect = higher value
# [17] = measured here: combination with BGB IC20, at 0.005 µM
# [18] = measured here: combination with BGB IC40, at 0.005 µM
# [19] = measured here: combination with BGB IC40, at 0.05 µM
# [20] = measured here: combination with cisplatin, at 0.5 µM, stronger effect = higher value
# [21] = measured here: combination with cisplatin, at 5 µM, stronger effect = higher value
# [22] = measured here: with BGB IC20 combination, at 0.5 µM
# [23] = measured here: with cisplatin IC20 combination, at 0.5 µM
# [24] = measured here: 5 uM single agent, at 5 µM
# [25] = measured here: combination with cisplatin, at 0.5 µM
# [26] = measured here: combination with cisplatin, at 5 µM
# [27] = measured here: with BGB IC20, at 0.5 µM
# [28] = measured here: with BGB IC20, at 5 µM
# [29] = measured here: with cisplatin IC20, at 0.5 µM
# [30] = measured here: with cisplatin IC20, at 5 µM
# [31] = measured here: combination with BGB at IC20, at 0.5 µM
# [32] = measured here: combination with cisplatin at IC20, at 0.5 µM
# [33] = measured here: combo with BGB at IC20, at 0.5 µM
# [34] = measured here: combo with cisplatin at IC20, at 0.5 µM
# [35] = measured here: inhibition with BGB combination, at 0.05 µM
# [36] = measured here: inhibition with cisplatin combination, at 0.05 µM
# [37] = measured here: BGB combination, at 0.5 µM
# [38] = measured here: BGB combination, at 5 µM
# [39] = measured here: cisplatin combination, at 0.5 µM
# [40] = measured here: cisplatin combination, at 5 µM
# [41] = BGB combination, concentration series, at 5 µM
# [42] = cisplatin combination, concentration series, at 5 µM
# [43] = measured here: combo with BGB IC20, at 0.5 µM
# [44] = measured here: combo with cisplatin IC20, at 0.5 µM
# [45] = cisplatin combination, at 0.5 µM
# [46] = measured here: BGB IC40 combination 0.05 uM, at 0.05 µM
# [47] = measured here: BGB IC40 combination, at 0.05 µM
compound,measurement,setting,value
NC(=O)c1ncn(C2OC(CO)C(O)C2O)c1O (stereo unspecified),inhibition,[1]; [16],-12.6% (inactive)
same,inhibition,[1]; [17],-7.32%
same,inhibition,[1]; [18],-2.51%
same,inhibition,[1]; [19],-10.8%
same,inhibition,[1]; [20],-6.4%
same,inhibition,[1]; [21],-30%
same,inhibition,"[2]; BGB combo, at 5 µM",5.04%
same,inhibition,[2]; at 0.5 µM,6.65% (inactive)
same,inhibition,"[2]; cisplatin combo, at 5 µM",-12.8%
same,inhibition,[2]; [22],16.7%
same,inhibition,[2]; [23],12.5%
same,inhibition,"[2]; single agent, at 5 µM",-11%
same,inhibition,"[3]; BGB IC20 combo, at 0.005 µM",6.56%
same,inhibition,"[3]; BGB IC40 combo, at 0.005 µM",-22.2%
same,inhibition,"[3]; BGB IC40 combo, at 0.05 µM",-25%
same,inhibition,[3]; at 0.5 µM,-19.3% (inactive)
same,inhibition,"[3]; cisplatin combo, at 0.05 µM",-25%
same,inhibition,"[3]; cisplatin combo, at 0.5 µM",-21.3%
same,inhibition,"[3]; cisplatin combo, at 5 µM",9.18%
same,inhibition,[3]; [24],-10.8%
same,inhibition,[4]; at 0.5 µM,-1.69% (inactive)
same,inhibition,[4]; [19],11.9%
same,inhibition,[4]; [25],14.5%
same,inhibition,[4]; [26],1.36%
same,inhibition,[5]; at 0.5 µM,-21.2% (inactive)
same,inhibition,[5]; [27],-45.8%
same,inhibition,[5]; [28],-14%
same,inhibition,[5]; [29],-13.3%
same,inhibition,[5]; [30],26.5%
same,inhibition,"[5]; single agent, at 5 µM",4.97%
same,inhibition,[6]; at 0.5 µM,-22.6% (inactive)
same,inhibition,[6]; [31],-31.9%
same,inhibition,[6]; [32],-21.8%
same,inhibition,[7]; at 0.5 µM,-5.96% (inactive)
same,inhibition,[7]; [33],-11.6%
same,inhibition,[7]; [34],0.212%
same,inhibition,[8]; at 0.5 µM,2.16% (inactive)
same,inhibition,[8]; [35],-15.4%
same,inhibition,[8]; [36],-3.17%
same,inhibition,[9]; at 0.5 µM,-17.9% (inactive)
same,inhibition,[9]; [25],-10.4%
same,inhibition,[9]; [26],-9.64%
same,inhibition,[10]; at 0.5 µM,-15.6% (inactive)
same,inhibition,[10]; [37],-16%
same,inhibition,[10]; [38],-1.99%
same,inhibition,[10]; [39],-28.5%
same,inhibition,[10]; [40],-10.8%
same,inhibition,[11]; [41],5.96%
same,inhibition,[11]; at 0.5 µM,2.34% (inactive)
same,inhibition,[11]; [42],12.4%
same,inhibition,[12]; at 0.5 µM,-5.39% (inactive)
same,inhibition,[12]; [43],-5.58%
same,inhibition,[12]; [44],-13.5%
same,inhibition,[13]; at 0.5 µM,-0.897% (inactive)
same,inhibition,[13]; [45],6.23%
same,inhibition,"[13]; cisplatin combination, at 5 µM",-20.7%
same,inhibition,[13]; [46],5.17%
same,inhibition,"[13]; single agent, at 5 µM",-12.6%
same,inhibition,[14]; at 0.5 µM,-9.69% (inactive)
same,inhibition,"[14]; cisplatin combo, at 5 µM",0.143%
same,inhibition,[14]; [47],-17.2%
same,inhibition,[14]; [25],9.55%
same,inhibition,"[14]; single agent, at 5 µM",-31.2%
same,inhibition,[15]; at 0.5 µM,-13.2% (inactive)
same,inhibition,[15]; [22],2.45%
same,inhibition,[15]; [23],-21%
same,inhibition,"[15]; single agent, at 0.05 µM",13%
same,inhibition,"[15]; single agent, at 5 µM",22.2%
C=C1C(=O)O[C@@H]2C=C(C)CCC=C(C)CC[C@@H]12,inhibition,[1]; [16],-19.3% (inactive)
same,inhibition,[1]; [17],-3.36%
same,inhibition,[1]; [18],-13.6%
same,inhibition,[1]; [19],7.16%
same,inhibition,[1]; [20],-51.8%
same,inhibition,[1]; [21],114%
same,inhibition,"[2]; BGB combo, at 5 µM",5.76%
same,inhibition,[2]; at 0.5 µM,-17.6% (inactive)
same,inhibition,"[2]; cisplatin combo, at 5 µM",29.9%
same,inhibition,[2]; [22],-23.4%
same,inhibition,[2]; [23],-29.2%
same,inhibition,"[2]; single agent, at 5 µM",38.5%
same,inhibition,"[3]; BGB IC20 combo, at 0.005 µM",4.25%
same,inhibition,"[3]; BGB IC40 combo, at 0.005 µM",-33%
same,inhibition,"[3]; BGB IC40 combo, at 0.05 µM",53.7%
same,inhibition,[3]; at 0.5 µM,-17.1% (inactive)
same,inhibition,"[3]; cisplatin combo, at 0.05 µM",51.9%
same,inhibition,"[3]; cisplatin combo, at 0.5 µM",-18%
same,inhibition,"[3]; cisplatin combo, at 5 µM",-19.3%
same,inhibition,[3]; [24],-11.6%
same,inhibition,[4]; at 0.5 µM,-31.9% (inactive)
same,inhibition,[4]; [19],-18.3%
same,inhibition,[4]; [25],-29.4%
same,inhibition,[4]; [26],98.6%
same,inhibition,[5]; at 0.5 µM,-6.12% (inactive)
same,inhibition,[5]; [27],-12.5%
same,inhibition,[5]; [28],51.6%
same,inhibition,[5]; [29],-4.05%
same,inhibition,[5]; [30],62.5%
same,inhibition,"[5]; single agent, at 5 µM",66.5%
same,inhibition,[6]; at 0.5 µM,-64.3% (inactive)
same,inhibition,[6]; [31],-14.4%
same,inhibition,[6]; [32],-90.7%
same,inhibition,[7]; at 0.5 µM,-8.56% (inactive)
same,inhibition,[7]; [33],5.57%
same,inhibition,[7]; [34],-16.5%
same,inhibition,[8]; at 0.5 µM,-5.91% (inactive)
same,inhibition,[8]; [35],-14.1%
same,inhibition,[8]; [36],-20.4%
same,inhibition,[9]; at 0.5 µM,-23.7% (inactive)
same,inhibition,[9]; [25],-29.5%
same,inhibition,[9]; [26],43.1%
same,inhibition,[10]; at 0.5 µM,-0.98% (inactive)
same,inhibition,[10]; [37],1.65%
same,inhibition,[10]; [38],39.9%
same,inhibition,[10]; [39],-3.72%
same,inhibition,[10]; [40],56.7%
same,inhibition,[11]; [41],44.1%
same,inhibition,[11]; at 0.5 µM,-3.8% (inactive)
same,inhibition,[11]; [42],48.6%
same,inhibition,[12]; at 0.5 µM,3.62% (inactive)
same,inhibition,[12]; [43],4.43%
same,inhibition,[12]; [44],0.413%
same,inhibition,[13]; at 0.5 µM,-5.97% (inactive)
same,inhibition,[13]; [45],-9.26%
same,inhibition,"[13]; cisplatin combination, at 5 µM",48.9%
same,inhibition,[13]; [46],-2.12%
same,inhibition,"[13]; single agent, at 5 µM",20.7%
same,inhibition,[14]; at 0.5 µM,9.79% (inactive)
same,inhibition,"[14]; cisplatin combo, at 5 µM",75.6%
same,inhibition,[14]; [47],6.86%
same,inhibition,[14]; [25],15.7%
same,inhibition,"[14]; single agent, at 5 µM",33.4%
same,inhibition,[15]; at 0.5 µM,8.87% (inactive)
same,inhibition,[15]; [22],-16.3%
same,inhibition,[15]; [23],21.4%
same,inhibition,"[15]; single agent, at 0.05 µM",18.3%
same,inhibition,"[15]; single agent, at 5 µM",72.3%
